These results are taken from PubChem BioAssay AID2284189 (EPA ToxCast).

Structures are written as SMILES. Calls of active or inactive are those of the source. Rule for the calls: active = hit-call score of the fitted dose curve at least 0.9, where 1 is the maximum; inactive = score below 0.9.

Sequence of rat Glutamate (Kainate, Non-Selective), conducted at France lab site, Grik1 (gene 29559) (P22756 whole entry, looked up): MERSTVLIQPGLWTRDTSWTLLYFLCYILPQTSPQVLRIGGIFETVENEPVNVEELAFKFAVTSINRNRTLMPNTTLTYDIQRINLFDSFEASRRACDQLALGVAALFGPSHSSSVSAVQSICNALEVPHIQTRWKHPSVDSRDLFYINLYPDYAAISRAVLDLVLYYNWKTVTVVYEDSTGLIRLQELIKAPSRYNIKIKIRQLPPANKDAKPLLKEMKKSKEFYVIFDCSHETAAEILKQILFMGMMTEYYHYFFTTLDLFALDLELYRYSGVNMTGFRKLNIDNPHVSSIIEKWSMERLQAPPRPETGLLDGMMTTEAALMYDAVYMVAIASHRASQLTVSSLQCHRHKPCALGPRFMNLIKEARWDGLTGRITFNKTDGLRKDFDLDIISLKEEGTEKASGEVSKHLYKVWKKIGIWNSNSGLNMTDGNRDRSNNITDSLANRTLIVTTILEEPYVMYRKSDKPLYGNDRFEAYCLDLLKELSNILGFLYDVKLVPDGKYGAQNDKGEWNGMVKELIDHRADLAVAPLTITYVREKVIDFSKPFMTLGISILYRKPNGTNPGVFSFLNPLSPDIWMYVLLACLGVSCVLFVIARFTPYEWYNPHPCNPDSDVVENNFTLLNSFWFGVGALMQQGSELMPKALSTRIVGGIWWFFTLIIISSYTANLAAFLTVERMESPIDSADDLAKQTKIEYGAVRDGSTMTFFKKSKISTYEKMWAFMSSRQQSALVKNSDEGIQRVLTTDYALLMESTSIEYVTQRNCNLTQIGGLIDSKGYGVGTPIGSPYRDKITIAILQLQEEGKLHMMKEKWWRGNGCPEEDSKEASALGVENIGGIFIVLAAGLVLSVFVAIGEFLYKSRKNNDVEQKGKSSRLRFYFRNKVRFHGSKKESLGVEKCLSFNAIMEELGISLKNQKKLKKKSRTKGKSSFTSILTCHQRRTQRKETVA

This assay addresses rat Glutamate (Kainate, Non-Selective), conducted at France lab site, Grik1 (gene 29559) (UniProt P22756). The experiment in a line: ERF_FR_LGIC_rGRIK1: Eurofins (ERF) Ion Channel [3H] Kainic acid Binding LeadHunter Assay for rat Glutamate (Kainate, Non-Selective), conducted at France lab site. The method, then: ERF_FR_LGIC_rGRIK1 is a biochemical, single-readout assay that uses extracted gene-proteins in a cell-free assay. Measurements were taken 1 hour after chemical dosing in a 96-well plate. See Glutamate (Kianate, Non-Selective) Rat Ion Channel [3H]- Kainic acid Binding Assay, Cerep.ERF_FR_LGIC_rGRIK1 is an assay component calculated from the ERF_FR_LGIC_rGRIK1 assay. It is designed to measure radioligand binding using a type of binding reporter as detected by scintillation counting with radiometry technology.Data from the assay component ERF_FR_LGIC_rGRIK1 was analyzed at the assay endpoint, ERF_FR_LGIC_rGRIK1, in the positive analysis fitting direction relative to DMSO as the negative control and baseline of activity. Using a type of binding reporter, loss-of-signal activity can be used to understand changes in binding as they relate to gene GRIK1. To generalize the intended target to other relatable targets, this assay endpoint is annotated to the ion channel intended target family, where the subfamily is ligand-gated (glutamate, Ionotropic).
Glutamate kainite receptor containing membranes are prepared from brain cortices from male Wistar rats in Tris-HCl buffer pH 7.4. A 10 mg aliquot is incubated with 5 nM [3H]Kainic acid for 60 minutes at 4C. […] Membranes are filtered and washed, the filters are then counted to determine [3H]Kainic acid specifically bound.
As to `O=C(/C=C/c1ccc(O)cc1)CC(=O)/C=C/c1ccc(O)cc1`, the AC50 (in general, the concentration giving half of the maximal activity seen) is 2.87 µM (active).
